Sm TGR inh – S. mansoni TGR enzyme inhibition | Potency, µM (titrated, usually from 114 µM), for inactives: at the top dose activity change, negative = inhibition, usual class: inhibitors | 3% of 360,000 active | Q962Y6 | purified TGR, DTNB reduction, TNB absorbance 405 nm; also: % is scaled to controls: 0 for no effect and ±100 for the full control effect; nearly all actives have a fitted effect of over 60% in size
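TGR 20 nM + NADPH 100 uM (dispensed conc.), cpd preinc 15 min RT; start with NADPH (500 uM addition) then DTNB (15 mM addition). Kinetic TNB absorbance, 405 nm filter. Four-parameter Hill fit across titration.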
LmPK inh – LmPK (Leishmania mexicana) enzyme inhibition; 0.37% of 290,000 active; Q27686; purified LmPK, Kinase-Glo ATP luminescence, 1 h; AID 1721; Potency, µM (highest dose often 57.5 µM), inactives show at the top dose activity change, negative = inhibition, usual class: inhibitors; also: % is scaled to controls: 0 for no effect and ±100 for the full control effect
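qHTS format; LmPK 0.1 nM; substrates PEP 0.5 mM and ADP 0.1 mM. One-hour room-temperature incubation, then coupled luciferase luminescence; 0.5 nM enzyme wells mark activation.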
Tb PYK inh – T. brucei pyruvate kinase inhibition; 0.12% of 410,000 active; AID 624173; TbPYK enzyme, Kinase-Glo Plus ATP luminescence, 45 min; Potency, µM (series often up to 76.8 µM), without a hit: top-dose activity, negative = inhibition, most hits filed as inhibitors; also: % is scaled to controls: 0 for no effect and ±100 for the full control effect; nearly all actives have a fitted effect of over 50% in size
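Enzyme and substrate buffer are dispensed first and compound is pin-transferred. ADP at 130 uM final then starts the reaction, which runs 45 min at room temperature. Detection reagent is added for 10 min before luminescence is imaged.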
RE007 growth inh – less growth of the S. pombe RE007 Vpr strain. S. pombe RE007 Vpr strain, BacTiter-Glo ATP luminescence, 24 h. Potency, µM (series often up to 92.2 µM), without a hit: top-dose activity change, negative = less growth, usual class: inhibitors. 0.21% of 360,000 active. AID 651644; active = well fitted falling curve with a large enough effect; inconclusive = small, poorly fitted or top-dose-only effect; inactive = no such curve, though single readings can be large or run the other way; also: % is scaled to controls: 0 for no effect and ±100 for the full control effect; nearly all actives have a fitted effect of over 50% in size
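Fission yeast RE007 carrying one integrated HIV-1 vpr copy, seeded at OD 0.01 in PMG+AL medium with 23 nL pinned compound. Grown 24 h at 30 degrees; viability read by BacTiter-Glo luminescence after 5 min.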
NS1 inh – influenza NS1 inhibition. Potency, µM (top dose mostly 46.1 µM), for the others: at the top dose activity, positive = more growth. 0.4% of 270,000 active. AID 2326; calls by dose curve; also: actives are rising curves; nearly all actives have a fitted effect of over 50% in size
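Growth recovery, yeast-based: influenza A NS1 expressed in S. cerevisiae causes slow growth, and suppressors are detected by OD600. The parent strain without NS1 is used as positive control.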
Giardia FBPA inh-1 – inhibitors of Giardia lamblia fructose-1,6-bisphosphate aldolase; A8B2U2; purified Giardia FBPA; Potency, µM (doses to about 59.6 µM), for the others: at the highest dose activity, negative = inhibition, most hits filed as inhibitors; 0.71% of 290,000 active; AID 2451; also: % is scaled to controls: 0 for no effect and ±100 for the full control effect; nearly all actives have a fitted effect of over 55% in size
Target sequence (A8B2U2 whole entry, looked up): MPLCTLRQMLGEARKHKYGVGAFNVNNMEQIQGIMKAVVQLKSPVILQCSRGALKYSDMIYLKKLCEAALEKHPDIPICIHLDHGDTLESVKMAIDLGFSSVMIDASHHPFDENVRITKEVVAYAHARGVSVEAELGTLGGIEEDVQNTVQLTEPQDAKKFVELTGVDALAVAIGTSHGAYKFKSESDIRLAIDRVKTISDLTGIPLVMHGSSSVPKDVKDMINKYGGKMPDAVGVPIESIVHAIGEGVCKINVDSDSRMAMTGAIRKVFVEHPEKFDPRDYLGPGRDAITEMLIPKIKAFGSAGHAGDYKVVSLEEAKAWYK
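40 nM FBPA preincubated 10 min at RT with compound (up to 57.5 uM final), then substrate plus GAPDH/TPI/NAD/arsenate coupling and diaphorase/resazurin added. Fluorescence read after 20 min at RT, 525/598 nm.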
Giardia growth – Giardia lamblia growth inhibition; shares compounds with Giardia FBPA inh-1; Giardia lamblia trophozoite growth inhibition; Potency, µM (doses to about 57.5 µM), inactives show at the highest dose activity change, negative = inhibition, hits mostly inhibitors; 5% of 1,500 active; AID 2785;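 also: trophozoites exposed to compound for 48 h at 37 °C; % is scaled to controls: 0 for no effect and ±100 for the full control effect; nearly all actives have a fitted effect of over 70% in size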
Mammal cell tox – counter-screen for Giardia aldolase inhibitors: mammalian cell toxicity | shares compounds with Giardia FBPA inh-1 | mammalian cell viability counter-screen, qHTS | Potency, µM (titrated, usually from 57.5 µM), without a hit: top-dose viability change, negative = toxicity, actives largely listed as inhibitors | 4% of 1,500 active | AID 2786;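 also: Chinese hamster ovary cells used as mammalian cytotoxicity surrogate; viability measured as cellular ATP by luminescence; compound exposure lasted 48 h before reading; % is scaled to controls: 0 for no effect and ±100 for the full control effect; nearly all actives have a fitted effect of over 60% in size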
Giardia FBPA inh-2 – confirmation of Giardia fructose-bisphosphate aldolase inhibitors; purified Giardia aldolase enzyme activity, qHTS; shares compounds with Giardia FBPA inh-1; 5% of 1,500 active; AID 2787; Potency, µM (top dose mostly 57.5 µM), inactives show at the top dose activity change, negative = inhibition, most hits filed as inhibitors; also: % is scaled to controls: 0 for no effect and ±100 for the full control effect; nearly all actives have a fitted effect of over 45% in size
Rabbit aldolase – blocks rabbit muscle aldolase in Giardia aldolase selectivity test | shares compounds with Giardia FBPA inh-1 | Rabbit muscle FBPA enzyme inhibition, selectivity counter-screen | Potency, µM (highest dose often 57.5 µM), inactives show at the highest dose activity, negative = inhibition, hits mostly inhibitors | 4% of 1,500 active; also: % is scaled to controls: 0 for no effect and ±100 for the full control effect; nearly all actives have a fitted effect of over 60% in size
Target sequence (P00883 whole entry, looked up): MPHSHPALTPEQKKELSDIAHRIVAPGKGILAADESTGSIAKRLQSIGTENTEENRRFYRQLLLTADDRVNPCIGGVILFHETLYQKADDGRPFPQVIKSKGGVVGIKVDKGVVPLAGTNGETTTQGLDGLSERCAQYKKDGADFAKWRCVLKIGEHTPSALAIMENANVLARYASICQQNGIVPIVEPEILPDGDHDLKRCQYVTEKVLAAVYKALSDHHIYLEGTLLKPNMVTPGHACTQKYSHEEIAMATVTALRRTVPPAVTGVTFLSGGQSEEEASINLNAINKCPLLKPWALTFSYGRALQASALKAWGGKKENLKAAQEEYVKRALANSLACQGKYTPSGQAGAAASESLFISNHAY
GAPDH coupling – GAPDH inhibition flagged for Giardia aldolase hits; Potency, µM (doses to about 57.5 µM), for the others: top-dose activity change, negative = inhibition, usual class: inhibitors; GAPDH coupling enzyme counterscreen, biochemical, qHTS; shares compounds with Giardia FBPA inh-1; 6% of 1,500 active; also: % is scaled to controls: 0 for no effect and ±100 for the full control effect; nearly all actives have a fitted effect of over 55% in size
Numbers without * were called inactive; ? = inconclusive; / = no result given; [ ] = another dose, or the depositor's remark. Rows were chosen to be rich in hits. Some 3.5% of all compounds tested hit in one or more screens of this group. Unless noted, calls follow the shape of the dose curve; as a rule, active = well fitted curve in the direction sought with a large enough effect; inconclusive = small, poorly fitted or top-dose-only effect, or another doubt; inactive = no such curve, though single readings can be large; an effect the other way counts as inactive or inconclusive. Potency is read from the fitted curve at half-maximal effect.

SMILES	Sm TGR inh	LmPK inh	Tb PYK inh	RE007 growth inh	NS1 inh	Giardia FBPA inh-1	Giardia growth	Mammal cell tox	Giardia FBPA inh-2	Rabbit aldolase	GAPDH coupling
Nn1cnnc1N/N=C/c1ccc(Cl)c([N+](=O)[O-])c1	?	-1%	2%	-14%	/	13µM*	-13%	7%	?	?	?
CCOc1ccc(C(=O)NCc2ccncc2)cc1	14%	-3%	-5%	-2%	4%	1%	/	/	/	/	/
Cc1ccc(C(=O)/C=C/c2ccccc2[N+](=O)[O-])cc1	/	-3%	2%	3%	-9%	-12%	/	/	/	/	/
Cc1ccc(S(=O)(=O)Nc2ncccn2)cc1	-14%	2%	-2%	1%	4%	22µM*	-7%	21%	5%	18%	6%
COc1ccc(-n2c(=S)[nH]c3[nH]ncc3c2=O)cc1	16%	-13%	?	5%	6%	18µM*	-11%[10.4 µM]	7%	1%	3%	10%
CCOc1ccc(N2C(=O)CC(Sc3nc(CC(C)C)ccc3C#N)C2=O)cc1 (stereo not drawn)	0%	6%	2%	0%	5%	-11%	/	/	/	/	/
COc1cc(/C=N/NC2=NS(=O)(=O)c3ccccc32)ccc1OC(C)=O	14%	-9%	6%	11%	7%	11µM*	7%	8%	7%	11%	8%
Cc1nc(/C(N)=N/OC(=O)c2cccc(Cl)c2)c(C(F)(F)F)o1	-1%	-7%	1%	9%	-4%	1%	/	/	/	/	/
O=C(Nc1nnc(C2=COCCO2)o1)c1ccc(S(=O)(=O)N2CCOCC2)cc1	6%	6%[11.5 µM]	6%	11%	/	20µM*	?	-5%	3%	5%	6%
CCOC(=O)c1cc(-c2ccc(C)cc2)nn1Cc1ccccc1	0%	/	12%	/	/	/	/	/	/	/	/
CC1(C)CC(NC(=S)Nc2ccc(S(N)(=O)=O)cc2)CC(C)(C)N1	-12%	-10%	-4%	35%	/	8.9µM*	18%[38.3 µM]	-2%	-7%	-4%	-3%
CCc1ccc(Nc2n[n+](-c3ccccc3)c(-c3ccc(N(CC)CC)cc3)s2)cc1	-23%	-2%	-6%	-1%	5%	25µM*	4%	?	4%	5%	6%
CCCCN1CCC[C@H]1CNC(=O)c1cc(C#N)c2ccccc2c1OC	/	/	/	/	/	-6%	/	/	/	/	/
CCOC(=O)N1CCN(C(=O)c2ccc3ccccc3c2)CC1	-1%	-5%	3%	5%	12%	11%	/	/	/	/	/
COc1ccc(-c2cn3nc(N4CCCC(C(=O)Nc5cc(Cl)ccc5OC)C4)sc3n2)cc1 (stereo not drawn)	3%	/	-1%[15.4 µM]	/	/	/	/	/	/	/	/
COc1ccc(C(=O)Nc2ccc(OCc3cc(=O)n4ccccc4n3)cc2)cc1	7%	/	2%	/	/	/	/	/	/	/	/
CCOc1ccc(OCC)c(NC(=O)CCc2nc3cccnc3n2Cc2cccs2)c1	-3%	/	-7%	/	/	/	/	/	/	/	/
CCOC(=O)N1CCN(C(=O)C2COc3ccccc3O2)CC1 (stereo not drawn)	5%	0%	-7%	0%	-12%	2%	/	/	/	/	/
O=C(CCS(=O)(=O)c1cccc2nonc12)NCCc1ccccc1	?	-11%	1%	11%	-2%	2%	/	/	/	/	/
Cc1cccc(-c2nc(CSCC(=O)NCCc3ccc(Cl)cc3)c(C)o2)c1	-10%	/	-4%	/	/	/	/	/	/	/	/
CN(C)C(=S)NC(=O)c1cccc(Cl)c1	17%	-2%	-24%	5%	/	16µM*	7.1µM*	15%	-5%	10%	-6%
COc1ccc(CN2CCN(Cc3ccccc3F)CC2)c(OC)c1	-18%	-5%	-5%	-6%	1%	13µM*	19%	0%	-3%	7%	-14%
COC(=O)N1C(=O)[C@](c2ccccc2)(C(C)C)N1C(=O)OC	0%	-3%	-7%	-6%	-7%	-6%	/	/	/	/	/
COc1cccc(CC2(CO)CCCN(Cc3ccccc3Cl)C2)c1 (stereo not drawn)	-30%	-5%	-1%	2%	5%	0%	/	/	/	/	/

Assay outcomes: PubChem, National Center for Advancing Translational Sciences (NCATS)
